Laboratory results from PubChem BioAssay (NCI).
Compounds without any hit were thinned out: in the full panel of roughly 79,000, 15% have a hit. Unmarked numbers belong to inactive results. Calls of active or inactive are those of the source. No stated cut-off is given here; in the data, active means growth inhibition above about 70%; inactive means the rest. *1 amine or outer side, *2 acyl side, *3 side chain or, on linkers, in order; H or OH if unused. Where a SMILES comes first, the peptide text is derived from it. Bridges are numbered along the chain shown (N, C = ends). [ ]: non-standard residue; d: D form. The star is where a group is joined. X16 = CC(C)C(C)C(C(=O)[*:2])N(C)[*:1]; Picolinoyl(3-OH) = O=C(c1ncccc1O)*; NMePhg = CN[CH](C(=O)O)c1ccccc1; Hyp = O=C(O)[CH]1C[CH](O)CN1; Bz = O=C(c1ccccc1)*; Bn = c1ccc(C*)cc1; βAla = NCCC(=O)O; Sar = CNCC(=O)O

Legend:
[1] = NCI Yeast Anticancer Drug Screen. Data for the rad50 strain (AID 155);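 further: 0% = growth of vehicle-only cultures of the same strain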; conditions: S. cerevisiae rad50 strain growth inhibition; at 50.0 µM; hits give high values
Outline: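 Growth of the mutant yeast was measured after compound exposure and referenced to vehicle-treated cultures.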

[2] = NCI Yeast Anticancer Drug Screen. Data for the mec2-1 strain (AID 157); conditions: S. cerevisiae mec2-1 strain, at 50.0 µM, hits give high values
Outline: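 Using mec2-1 yeast: add compound, measure growth, express inhibition versus vehicle-treated cultures.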

[3] = NCI Yeast Anticancer Drug Screen. Data for the sgs1 mgt1 strain (AID 161);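 further: 0% = growth of cultures given vehicle only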; conditions: S. cerevisiae sgs1 mgt1 strain, at 50.0 µM, hits give high values
Outline: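 Growth of a repair-deficient yeast mutant was monitored after compound treatment and expressed as inhibition relative to vehicle-treated cultures.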

[4] = NCI Yeast Anticancer Drug Screen. Data for the cln2 rad14 strain (AID 165);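 further: 0% = growth equal to vehicle treated cultures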; conditions: S. cerevisiae cln2 rad14 strain, at 50.0 µM, hits give high values
Outline: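 Yeast strain cln2 rad14, bearing defects in cell cycle control and DNA repair, serves as the test system; values reflect growth inhibition compared with vehicle.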

[5] = NCI Yeast Anticancer Drug Screen. Data for the bub3 strain (AID 167); conditions: S. cerevisiae bub3 mutant strain, at 50.0 µM, hits give high values
Outline: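 Whole-cell yeast assay. The mutant strain was incubated with compounds, and growth inhibition was determined by comparison with vehicle-treated cells.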

[6] = NCI Yeast Anticancer Drug Screen. Data for the mlh1 rad18 strain (AID 175); conditions: S. cerevisiae mlh1 rad18 strain growth inhibition; at 50.0 µM; hits give high values
Outline: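 Steps: expose repair-defective yeast to compound; measure growth; express inhibition against vehicle-treated controls.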

| SMILES | growth inhibition [1] | growth inhibition [2] | growth inhibition [3] | growth inhibition [4] | growth inhibition [5] | growth inhibition [6] |
| --- | --- | --- | --- | --- | --- | --- |
| CC(C)C(NC(=O)C1CSC(C)(C)N1C=O)C(=O)O (stereo not drawn) | -1.6% | -0.1% | -3.3% | -8.35% | 6.55% | 2.25% |
| COC(=O)[C@]1(C)CCC[C@]2(C)C3=C[C@@H](O)[C@@]4(C(C)C)O[C@H]4[C@]3(O)CC[C@@H]12 | -17.9% | -29.3% | -9.15% | -2.7% | -8.25% | -26.6% |
| Cc1cccc(C)c1NC(=O)/C(Cc1nc2ccc([N+](=O)[O-])cc2[nH]c1=O)=N\NC(N)=O | 55.4% | 50.6% | 30.9% | 8.85% | 66.5% | 41.4% |
| c1ccc(-c2nc3ccccc3nc2-c2ccc(Cc3ccc(-c4nc5ccccc5nc4-c4ccccc4)cc3)cc2)cc1 | 39.5% | 19.1% | 15.4% | 21.2% | -6.5% | 25.1% |
| O=c1[nH]cc(NCCc2ccccc2)c(=O)[nH]1 | 0.75% | -4% | -17.4% | -50.9% | 7.4% | 1.6% |
| O=[N+]([O-])c1ccc(S(=O)(=O)N/N=C/C=C/c2ccccc2[N+](=O)[O-])cc1 | 5% | -5.65% | 7.35% | -7.55% | 16.4% | 39.1% |
| S=C(Sc1nc2ccccc2s1)Sc1nc2ccccc2s1 | 72% (active) | 91.1% (active) | 95% (active) | 85.5% (active) | 97.5% (active) | 90.7% (active) |
| C/C=C(\C)C(=O)N/N=C\C=C\c1ccccc1 | -12.2% | -10.8% | 0.95% | -44.8% | -16.1% | -7.05% |
| CC(C)CC1NC(=O)C(NC(=O)c2ncccc2O)C(C)OC(=O)C(c2ccccc2)N(C)C(=O)C(C)NC(=O)C(C(C)C(C)C)N(C)C(=O)CN(C)C(=O)C2CC(O)CN2C1=O (stereo not drawn) ({Picolinoyl(3-OH)}-TL[Hyp][Sar][X16]A[NMePhg]; ester 1-C; configuration not given here) | 15.8% | 3.65% | 19.1% | 3% | -10.9% | -2.35% |
| COC(=O)C(CSCc1ccccc1)NC(=O)C(CSCc1ccccc1)NC(=O)CCNC(=O)c1ccccc1 (stereo not drawn) ({Bz-βAla}-Cys(Bn)-Cys(Bn)-OMe; configuration not given here) | 13.9% | -5.05% | 2.1% | 30.1% | -0.9% | 9.05% |
| Cc1ccc(N=NC(C2=NC(=O)CS2)c2nc3ccccc3[nH]2)cc1 (stereo not drawn) | -55% | -31% | -52.8% | -44.8% | -56% | -73.8% |
| CCOC(=O)c1c(Br)c2c3ccccc3c3ccccc3n2c1C | 1.7% | -4.9% | -3.75% | -11.8% | 1.8% | 7.25% |
| Oc1cc(-c2ccc(Cl)cc2)cn2c1nc1ccccc12 | -13.3% | -23.8% | -38.5% | -24.1% | -5.75% | -50% |
| CC(=O)OCC1OC(OC(C)=O)C(NS(=O)(=O)c2ccc(C)cc2)C(OC(C)=O)C1OC(C)=O (stereo not drawn) | 18.3% | 4.25% | 18.1% | 17.8% | -3.65% | -4.65% |
| O=C(CSc1nc2ccccc2c2ccccc12)c1ccccc1 | 9.25% | -42.5% | -4.4% | -52% | -42.8% | 12.8% |
| BrCC(Br)c1ccc(C(Br)CBr)cc1 (stereo not drawn) | 7.65% | -21.6% | 25.1% | 14.7% | 1.5% | 12.1% |
| CCOc1ccc(C2=C/C(=C/c3cccs3)C(=O)O2)cc1 | 4.2% | -7.2% | -1.15% | -25.6% | 14.4% | -5.9% |
| COc1cc(CC(NC(=O)c2ccccc2)C(C)=O)cc(OC)c1OC (stereo not drawn) | -9.7% | 9.35% | -5.4% | -26.2% | 27.8% | -4.1% |
| COC(=O)C(N)CSCSC (stereo not drawn) | -12.8% | 13% | 3.7% | -44% | -13.8% | -5.65% |

| SMILES | growth inhibition [1] | growth inhibition [2] | growth inhibition [3] | growth inhibition [4] | growth inhibition [5] | growth inhibition [6] |
| --- | --- | --- | --- | --- | --- | --- |
| CCCCOC(=O)c1ccccc1 | -7% | 13.7% | -10.2% | -2.8% | -1.4% | 18.1% |
| CCN(CC)c1ccc2cc(C(=O)NC(=O)Oc3ccccc3)c(=O)oc2c1 | 25.1% | -5.5% | -6.05% | 25.1% | -3.2% | 9.35% |
| O=[N+]([O-])c1cccnc1Sc1nc2ccccc2[nH]1 | 20.2% | 17.9% | 25.5% | -20.5% | 21.8% | 6.2% |
| CCCCCCCCCC[CH2][Sn]([CH2]CCCCCCCCCC)([CH2]CCCCCCCCCC)[CH2]CCCCCCCCCC | 5.8% | 7.8% | -3.4% | -16.3% | -1.25% | 23.7% |
| CC(=O)C(CN1CCOCC1)C(C)(C)O (stereo not drawn) | 2.9% | 31.8% | 15.6% | -6.35% | 2.8% | 12.4% |
| O=C1CC[C@H](NC(=O)Cc2ccccc2)C(=O)N1 | -11.8% | -6.55% | -14.4% | 6.35% | -11.9% | -13.6% |
| O=c1c(F)cn2c(=O)n1CCCCCCCn1c(=O)c(F)cn(c1=O)CCCCCCC2 | 1.3% | -24.4% | 1.65% | 0.7% | -13.4% | 1.55% |
| Cc1cc(=O)[nH]c(NN2C(Cl)C(=O)C2c2c(O)ccc3ccccc23)n1 (stereo not drawn) | -8.2% | -10.6% | -0.75% | 13.3% | 0.7% | -32.8% |
| Cc1c(C)c(CSC#N)c(C)c(C)c1CSC#N | 53.8% | -13.6% | -10.1% | -1.9% | 8.2% | 8.55% |
| CC1(C)OCC2(CO1)CSCCCSCC1(COC(C)(C)OC1)CSCCCSC2 | -5.65% | -12.9% | -8.75% | -11.8% | -25.5% | -3.8% |
| CCCCCC(/C=C/c1ncccc1OCCCCCC(=O)O)=N\NC1=NCCN1 | 16.8% | -17.6% | -13.6% | -25.4% | -44.6% | 11.7% |
| COc1ccc(C2OC3=Nc4ccccc4NC3C2=O)cc1OC (stereo not drawn) | 11% | 16.3% | 20.7% | 5.25% | 15.3% | 16.4% |
| CN1C(C(=O)Nc2ccccn2)=C(O)c2ccccc2S1(=O)=O | 5% | 15.5% | 5.1% | 0.9% | -1.75% | 8.25% |
| CC(=O)OC(CCN(C)C)c1ccccc1 (stereo not drawn) | -1.35% | -7.5% | 0.6% | -34.1% | 24% | -5.45% |
| CC12NN=NC1C(=O)NC2=O (stereo not drawn) | 0.85% | -0.75% | 20.6% | 12% | -3.1% | -5.05% |
| O=C(Nc1ccc(Cl)cc1)Nc1nnc2nc(C(C(=O)c3ccc(O)cc3O)c3nc4nnc(NC(=O)Nc5ccc(Cl)cc5)n4[nH]c3=O)c(=O)[nH]n12 | 25.6% | 39.9% | 44.2% | 60.9% | 14.7% | 12.3% |
| CC/C=C\C/C=C\C/C=C\CCCCCCCC(=O)OC(COC(=O)CCCCCCCCCCCCCCCCC)COC1OC(CO)C(O)C(O)C1O (stereo not drawn) | 38.4% | 8.55% | 31.8% | -3.4% | 32.2% | 33.4% |
| COc1ccc(C(c2cc3c(cc2O)OCO3)N2CCCC2)cc1 (stereo not drawn) | 17% | -0.5% | 15.9% | -25.1% | 12.1% | 21.2% |
| O=S(=O)(c1ccccc1)N1CCCCC1 | -23.3% | 5.05% | 3.45% | -33% | 29.5% | 25.6% |
